This is a sample that favours compounds with a hit; in the whole collection about 1.9% have one here.
OPRM1-OPRD1 inv – inverse agonists of human mu-delta opioid receptor heterodimerization | cell-based MOR-DOR heterodimer luminescence, inverse agonism | 340,000 compounds, 0.21% hits | AID 504357 | inhibition, % at 9.3 µM | P35372+P41143; in the data active means inhibition above about 22%, passing the limit was not always enough;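 further: 0% = cells with DMSO and 100% = wells without cells with DMSO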
MsrA inhibitor – bovine MsrA inhibition; inhibition, % at 15.5 µM; 360,000 compounds, 0.75% hits; purified bovine MsrA, absorbance read-out;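 further: 0% = vehicle wells with enzyme and 100% = reference inhibitor wells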
MOR-DOR ag – OPRM1-OPRD1 heterodimerization agonism | cells, luminescence | activation, % at 9.3 µM | 340,000 compounds, 0.3% hits | AID 504326; in the data active means activation above about 18%;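 further: 0% = vehicle-treated cells and 100% = reference agonist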
HTR5A inv ctr – inverse agonist of human HTR5A in OPRM1-OPRD1 counter-screen | AID 504634 | inhibition, % at 9.3 µM | 340,000 compounds, 0.083% hits | HTR5A cell line, luminescence, inverse agonism; in the data active means inhibition mostly above about 23%, no sharp cut-off; inactive means mostly below about 18%;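 further: 0% = cells with DMSO and 100% = no-cell wells with DMSO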
Target sequence (P47898 whole entry, looked up): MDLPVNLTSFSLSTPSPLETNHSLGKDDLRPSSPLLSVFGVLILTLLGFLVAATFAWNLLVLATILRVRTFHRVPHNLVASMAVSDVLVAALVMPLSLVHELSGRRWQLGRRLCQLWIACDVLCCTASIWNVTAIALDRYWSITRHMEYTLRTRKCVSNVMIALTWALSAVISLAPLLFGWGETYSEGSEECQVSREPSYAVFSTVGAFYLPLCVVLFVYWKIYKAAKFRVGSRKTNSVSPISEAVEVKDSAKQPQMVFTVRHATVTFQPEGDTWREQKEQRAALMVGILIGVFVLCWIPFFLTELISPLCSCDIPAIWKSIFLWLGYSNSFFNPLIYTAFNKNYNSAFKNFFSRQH
HTR5A ag ctr – activates human HTR5A in OPRM1-OPRD1 agonist counter-screen. 340,000 compounds, 0.61% hits. HTR5A agonist assay, luminescence, cell-based. AID 504692. activation, % at 9.3 µM; in the data active means activation mostly above about 9.5%, no sharp cut-off; inactive means mostly below about 7.6%;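 further: 0% = cells with vehicle only and 100% = reference agonist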
bovine MsrA act – activates bovine MsrA enzyme | activation, % at 10.6 µM | purified bovine MsrA, absorbance read-out | 360,000 compounds, 0.3% hits; in the data active means activation above about 7.5%;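 further: 0% = vehicle and 100% = reference activator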
MsrA inh confirm – bovine MsrA inhibition, confirmed | inhibition, % at 15.5 µM | 2,300 compounds, 41% hits | purified bovine MsrA, absorbance read-out | shares compounds with MsrA inhibitor;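 further: coupled to thioredoxin reductase with NADPH and selenocystamine and DMSO as substrate; 0% = vehicle only and 100% = full effect of reference inhibitor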
Numbers without * were called inactive. Unless noted, no stated cut-off is given here; in the data, active means inhibition above about 4.5%; inactive means the rest.

O=C(O)c1ccc(N/N=C/c2c[nH]c3ccccc23)cc1 was read as OPRM1-OPRD1 inv -15.1, MsrA inhibitor 5.6*, MOR-DOR ag 3.4, HTR5A inv ctr -17.9, HTR5A ag ctr 5.0, bovine MsrA act -5.3 and MsrA inh confirm 6.1*.
For COC(=O)c1cc2c(c3c4cc(C)ccc4n(S(=O)(=O)c4ccc(C)cc4)c13)C(=O)N(C)C2 the results were MsrA inhibitor 1.3.
For CC(C)(C)NC(=O)CSCc1c(Cl)cccc1Cl the results were OPRM1-OPRD1 inv 6.2, MsrA inhibitor 0.0, MOR-DOR ag -0.9, HTR5A inv ctr 12.2, HTR5A ag ctr -0.7 and bovine MsrA act -4.1.
CC1(C)Cc2nc(N3CCCC3)c(C#N)cc2CO1 was read as OPRM1-OPRD1 inv 2.5, MsrA inhibitor 8.7*, MOR-DOR ag -0.5, HTR5A inv ctr -2.3, HTR5A ag ctr 0.8, bovine MsrA act -11.3 and MsrA inh confirm 5.4*.
Screening CCOC(=O)C(CNc1ccc(O)cc1)NC(=O)c1ccccc1 (stereo not given) returned MsrA inhibitor -0.1.
Screening CCCCCCCCN1C(=O)[C@@H](CC(=O)NCc2ccc(OC)c(OC)c2)C[C@@]2(C(=O)OC)C1=C[C@H](C(C)(C)C)O[C@@H]2C returned MsrA inhibitor 0.2.
CCN1CCN(C(=O)C2=CC(c3ccc(C)cc3)=NS(=O)(=O)N2C)CC1 was read as OPRM1-OPRD1 inv 5.9, MsrA inhibitor 3.1, MOR-DOR ag -1.0, HTR5A inv ctr 6.6, HTR5A ag ctr -2.2 and bovine MsrA act -2.4.
CSc1ccc(/C=C2\C(=N)N3N=C(CC(=O)N4CCCCC4)SC3=NC2=O)cc1 was read as OPRM1-OPRD1 inv 13.7, MsrA inhibitor -0.8, MOR-DOR ag -2.7, HTR5A inv ctr 6.9, HTR5A ag ctr -1.9 and bovine MsrA act -1.5.
`CC(=O)OCC(=O)Nc1ccc(N=Nc2ccccc2)cc1` gave OPRM1-OPRD1 inv 17.1, MsrA inhibitor 5.9*, MOR-DOR ag -3.1, HTR5A inv ctr 11.8, HTR5A ag ctr -1.1, bovine MsrA act -6.0 and MsrA inh confirm 4.2.
For CCOC(=O)c1cc(C(C)=O)c(=O)n(C)c1N the results were OPRM1-OPRD1 inv 8.2, MsrA inhibitor 5.9*, MOR-DOR ag -1.4, HTR5A inv ctr -25.9, HTR5A ag ctr 9.9, bovine MsrA act -5.2 and MsrA inh confirm 4.8*.
`COc1cc(/C=N/Nc2ccc(C(=O)O)cc2)cc(OC)c1OC` gave OPRM1-OPRD1 inv -2.3, MsrA inhibitor 2.6, MOR-DOR ag 0.5, HTR5A inv ctr 4.7, HTR5A ag ctr -0.1 and bovine MsrA act -2.0.
`COc1cccc(C(C(=O)NC2CCCC2)N2CCN(c3ncccc3C#N)CC2)c1OC` (stereo not given) gave MsrA inhibitor -0.3.
`CCOc1cc(/C=N/N=C/c2ccc(O)c(OCC)c2)ccc1O` gave OPRM1-OPRD1 inv 10.0, MsrA inhibitor 6.4*, MOR-DOR ag -1.7, HTR5A inv ctr -27.0, HTR5A ag ctr 7.0, bovine MsrA act -1.0 and MsrA inh confirm 4.3.
`Oc1ccc(/C=N/NC(=S)Nc2cccnc2)c(O)c1` gave OPRM1-OPRD1 inv 18.6, MsrA inhibitor 7.0*, MOR-DOR ag -3.6, HTR5A inv ctr -8.1, HTR5A ag ctr 5.7, bovine MsrA act -4.7 and MsrA inh confirm 5.2*.
For CC(=O)c1cc(C)ccc1OC(=O)CN1C(=O)c2ccccc2C1=O the results were OPRM1-OPRD1 inv 15.5, MsrA inhibitor -0.3, MOR-DOR ag -3.3, HTR5A inv ctr -0.1, HTR5A ag ctr 0.0 and bovine MsrA act -6.2.
CC(=O)NC(c1ccc(F)c(F)c1)c1nc(-c2cnn(C)c2)cs1 (stereo not given) was read as MsrA inhibitor 0.0 and bovine MsrA act -2.0.
Screening CCn1c(SCC(=O)NCC2CCCO2)nc2c([nH]c3ccccc32)c1=O (stereo not given) returned OPRM1-OPRD1 inv -0.6, MsrA inhibitor 0.4, MOR-DOR ag 0.2, HTR5A inv ctr 8.0, HTR5A ag ctr 1.1 and bovine MsrA act -5.0.
COc1ccc(/C=C/C(=O)c2ccc(O)cc2)cc1 was read as OPRM1-OPRD1 inv 10.5, MsrA inhibitor 5.2*, MOR-DOR ag -2.1, HTR5A inv ctr -2.4, HTR5A ag ctr -2.1, bovine MsrA act -9.7 and MsrA inh confirm 4.2.

Screening results deposited in PubChem BioAssay by The Scripps Research Institute Molecular Screening Center.
